Measured values: PubChem BioAssay
This is one part of the list. A number with no mark means an inactive call. Active and inactive are the calls of the source.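 How the source made its calls, unless noted: active means mean inhibition above about 50% in the one-dose retest (limit read from the data); inactive means the rest.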

Assays:
[1] = molecular target: Sentrin-specific protease 8 (Homo sapiens) (UniProt Q96LD8); assay: SENP8 protease inhibitors, retest, confirmation, biochemical, luminescence, single concentration (AID 488912;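 active means mean inhibition across replicates above about 50%, limit read from the data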); conditions: Recombinant SENP8, Z-RLRGG-aminoluciferin luminescence, 60 min; at 12.5 µM; hits give high values
Sequence of Sentrin-specific protease 8 (Homo sapiens) (Q96LD8 whole entry, looked up): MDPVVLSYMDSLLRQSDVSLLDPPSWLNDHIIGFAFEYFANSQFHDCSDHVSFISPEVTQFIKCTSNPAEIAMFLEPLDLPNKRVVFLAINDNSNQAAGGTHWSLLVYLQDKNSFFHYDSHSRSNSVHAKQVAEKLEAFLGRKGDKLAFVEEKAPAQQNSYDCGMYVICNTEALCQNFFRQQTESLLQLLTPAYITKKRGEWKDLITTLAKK

[2] = molecular target: Sentrin-specific protease 6 (Homo sapiens) (UniProt Q9GZR1); assay: SENP6 protease inhibitors, confirmation, biochemical, luminescence, single concentration (AID 488915); conditions: recombinant SENP6, Z-RLRGG-aminoluciferin luminescence; at 12.5 µM; hits give high values
Sequence of Sentrin-specific protease 6 (Homo sapiens) (Q9GZR1 628-1112 limits assumed): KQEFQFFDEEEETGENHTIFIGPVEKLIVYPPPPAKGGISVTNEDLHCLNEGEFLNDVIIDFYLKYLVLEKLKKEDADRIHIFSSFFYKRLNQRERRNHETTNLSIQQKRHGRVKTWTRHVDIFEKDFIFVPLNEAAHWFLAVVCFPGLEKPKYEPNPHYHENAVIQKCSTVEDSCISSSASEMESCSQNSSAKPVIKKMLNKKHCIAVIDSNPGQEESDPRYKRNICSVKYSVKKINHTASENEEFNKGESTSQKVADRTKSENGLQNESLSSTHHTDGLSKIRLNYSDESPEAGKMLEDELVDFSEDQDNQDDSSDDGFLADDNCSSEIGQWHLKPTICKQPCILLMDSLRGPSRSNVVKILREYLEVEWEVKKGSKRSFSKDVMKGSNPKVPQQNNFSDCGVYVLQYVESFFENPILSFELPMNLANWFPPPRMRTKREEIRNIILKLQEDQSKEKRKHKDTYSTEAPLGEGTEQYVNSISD

[3] = molecular target: Sentrin-specific protease 7 (Homo sapiens) (UniProt Q9BQF6); assay: SENP7 protease inhibitors, retest, confirmation, biochemical, luminescence, single concentration (AID 488917); conditions: recombinant SENP7, Z-RLRGG-aminoluciferin luminescence, 40 min; at 12.5 µM; hits give high values
Sequence of Sentrin-specific protease 7 (Homo sapiens) (Q9BQF6 706-1050 limits assumed): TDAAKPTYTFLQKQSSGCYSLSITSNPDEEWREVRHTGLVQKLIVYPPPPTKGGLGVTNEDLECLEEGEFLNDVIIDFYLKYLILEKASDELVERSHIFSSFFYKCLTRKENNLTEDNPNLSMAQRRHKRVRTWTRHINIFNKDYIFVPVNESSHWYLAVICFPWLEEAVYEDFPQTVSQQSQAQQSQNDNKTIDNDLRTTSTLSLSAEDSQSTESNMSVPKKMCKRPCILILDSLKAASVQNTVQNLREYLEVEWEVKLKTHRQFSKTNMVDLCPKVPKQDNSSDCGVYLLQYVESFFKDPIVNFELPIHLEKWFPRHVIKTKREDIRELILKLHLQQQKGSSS

Caspase-3 (Homo sapiens) = Caspase-3 (Homo sapiens) (UniProt P42574); assay: caspase-3 protease inhibitors, confirmation, selectivity assay for SENP inhibitor project, biochemical, single concentration (AID 488918;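 active means mean inhibition above about 50%, limit read from the data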;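 further: plate controls were enzyme with DMSO for no effect and wells without caspase-3 for full effect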); conditions: purified caspase-3, Z-DEVD-aminoluciferin luminescence, 60 min; at 12.5 µM; hits give high values
Sequence of Caspase-3 (Homo sapiens) (P42574 28-227 limits assumed): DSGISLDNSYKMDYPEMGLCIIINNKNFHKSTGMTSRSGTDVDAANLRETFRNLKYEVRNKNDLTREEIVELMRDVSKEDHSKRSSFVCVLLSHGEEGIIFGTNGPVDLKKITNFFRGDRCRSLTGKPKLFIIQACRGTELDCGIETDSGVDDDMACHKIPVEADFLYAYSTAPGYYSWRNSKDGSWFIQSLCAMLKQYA

[4] = luciferase luminescence interference by compounds, confirmation, artefact control for SENP inhibitor project, biochemical, single concentration, SENP8 reaction pre-completed (AID 488919;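 active means mean inhibition above about 50% when retested at one dose, limit read from the data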;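 further: plate controls were DMSO wells with completed reaction for no effect and substrate without enzyme for full effect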); conditions: Pre-incubated SENP8/Z-RLRGG-aminoluciferin, at 12.5 µM, hits give high values

| SMILES | inhibition [1] | inhibition [2] | inhibition [3] | inhibition (Caspase-3 (Homo sapiens)) | inhibition [4] |
| --- | --- | --- | --- | --- | --- |
| COc1ccccc1-c1nnc(-c2ccc(F)cc2)o1 | 33.8% | 38.6% | 73.8% (active) | 66.2% (active) | 60.3% (active) |
| Cc1ccccc1Nc1nc(-c2cccnc2)cs1 | 70.3% (active) | 66.9% (active) | 86.9% (active) | 52.8% (active) | 69.4% (active) |
| Cc1c(Cl)cccc1NC(=O)Nc1ccc(C(=O)N2CCCC2)cc1 | 20.5% | 43% | 77.1% (active) | 60.3% (active) | 11.4% |
| Nc1ccc(-c2nnc(-c3ccccc3)o2)cc1 | 51.2% (active) | 51.4% (active) | 79.5% (active) | 65.7% (active) | 35.7% |
| c1csc(-c2nc(-c3ccncc3)no2)c1 | 19.7% | 47.2% | 83.4% (active) | 80.4% (active) | 42.1% |
| CCOc1ccc(C(=O)Nc2cccc(SC)c2)cc1 | -21.9% | 80.1% (active) | 96.7% (active) | 76.3% (active) | 85.8% (active) |
| O=C(Nc1ccc(NC(=O)c2ccco2)c(Cl)c1)c1cccc([N+](=O)[O-])c1 | 8.7% | 6.1% | -6.7% | -0.7% | -0.2% |
| O=C(Nc1ccc(C(=O)O)c(O)c1)c1ccccc1 | 73% (active) | 73.7% (active) | 94.9% (active) | 93.7% (active) | 82.8% (active) |
| CCC(=O)Nc1ccc(C(=O)Nc2cccc(OC)c2)cc1 | 42.4% | 39% | 71.9% (active) | 69.1% (active) | 52.9% (active) |
| O=c1[nH]c(/C=C/c2cccc(Br)c2)nc2ccccc12 | 2.7% | 1.4% | 12.3% | 17.6% | 1% |
| O=C(OCc1ccccc1F)c1ccc2c(c1)OCCO2 | 87.8% (active) | 88.5% (active) | 98.8% (active) | 74.5% (active) | 78.6% (active) |
| Fc1ccc2nc(N3CCCCC3)sc2c1 | 7.7% | 78.8% (active) | 97.3% (active) | 80.5% (active) | 18.4% |
| Brc1ccc2nc(N3CCCC3)sc2c1 | 83.5% (active) | 95.8% (active) | 102% (active) | 81.3% (active) | 38.6% |
| CN(CC(=O)Nc1ccc(Cl)cc1)C(=O)CNC(=O)c1ccc2ccccc2c1 | 15.1% | 12.3% | 66.3% (active) | 21.6% | 1.1% |
| COc1ccc(/C=C/c2noc(-c3ccccc3OC(C)=O)n2)cc1 | 55.1% (active) | 87.7% (active) | 94.5% (active) | 77% (active) | 22.7% |
| Nc1[nH][nH]c(=O)c1N=Nc1ccc2c(c1)OCO2 | 41.3% | 39.2% | 67.3% (active) | 74% (active) | 12% |
| Cc1ccc(F)c(NC(=O)CCc2ccccc2)c1 | 36.4% | 30.4% | 68.6% (active) | 60.7% (active) | 44.8% |
| COCCn1nnnc1C(c1cc2ccc(OC)cc2[nH]c1=O)N1CCc2ccccc2C1 (stereo not given) | 12.6% | 23% | 2.5% | 1% | -2% |
| CCOc1ccc2nc(C(=O)N3CCCC(C)C3)sc2c1 (stereo not given) | 59.3% (active) | 68.3% (active) | 86.3% (active) | 62.5% (active) | 66.4% (active) |
| CNc1nc(Nc2ccc(C)c(Cl)c2)nc(N)c1[N+](=O)[O-] | 97.8% (active) | 98.7% (active) | 103% (active) | 96.9% (active) | 18.3% |
| O=c1[nH]c(CCl)nc2cc(-c3ccc(Cl)cc3)sc12 | 25.3% | 45.5% | 19.6% | 28.2% | 9.5% |
| Cc1ccn2cc(-c3nonc3C)cc2c1 | 47.6% | 77% (active) | 95.7% (active) | 73.7% (active) | 33% |
| O=C(Nc1ccncc1)c1cc2ccccc2o1 | 49.1% | 44% | 76.1% (active) | 75.6% (active) | 49.3% |
| CC(=O)Oc1ccc2c(c1)C(=O)c1ccccc1C2=O | 38.1% | 43.9% | 67.4% (active) | 57.6% (active) | 25.6% |
